Source: PubChem BioAssay (NCATS)
Several values for one entry are separate records, joined by “and”; a condition that tells them apart may be missing. Equal entries are not always repeated. Records with an inconclusive call do not appear. The source holds several records for some structures; these can differ, active in one and inactive in another. Activity calls are given as the source filed them. Calls come from the whole dose curve; as a rule, active = well fitted curve in the direction sought with a large enough effect; inconclusive = small, poorly fitted or top-dose-only effect, or another doubt; inactive = no such curve, though single readings can be large; an effect the other way counts as inactive or inconclusive.

Assays:
[1] = biological target: Cytochrome P450 3A7 (Homo sapiens) (UniProt P24462); test: Cytochrome P450 family 3 subfamily A member 7 (CYP3A7) small molecule antagonists: luciferase biochemical qHTS assay (AID 1963596); note: % is set by controls: 0 for no effect and ±100 for the full control effect; nearly all actives have a fitted effect of over 40% in size
In short: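 Luminescence read-out (relative luminescence units) after 20 min with detection reagent, which stops the reaction. Enzyme, proluciferin substrate and compound preincubated 10 min, RT; NADPH regeneration system then started 1 h reaction. Ketoconazole as positive control.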

[2] = Viability qHTS for spleen associated tyrosine kinase inhibitor (SYKi) naive MV4-11 cells (AID 1963823); note: nearly all actives have a fitted effect of over 40% in size; note: potency is the fitted concentration of half-maximal effect
In short: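 In this viability screen, compounds acted on SYK inhibitor naive MV4-11 cells for three days (72 hr, 37 C). Remaining viable cells were measured by CellTiter-Glo luminescence following a 10 min room-temperature development.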

[3] = Viability qHTS for spleen associated tyrosine kinase inhibitor (SYKi) drug resistant MV4-11 cells (AID 1963824); note: nearly all actives have a fitted effect of over 35% in size; note: potency is the fitted concentration of half-maximal effect
In short: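 CellTiter-Glo luminescence, read 10 min after reagent addition, reports viability after a 72 hr compound exposure. Cells are an MV4-11 line made resistant to SYK inhibition, seeded at 500 per well onto compound-containing plates.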

[4] = Cellular viability qHTS for adrenocortical cancer (ACC) cell line SW-13 (AID 1963989); details: SW-13 ACC cells viability, CellTiter-Glo, 48 h; activity (max response): stronger effect = lower value; note: nearly all actives have a fitted effect of over 65% in size; note: potency is the fitted concentration of half-maximal effect;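 for activity (max response): cells grown in serum-free medium with ITS supplement; % is set by controls: 0 for no effect and ±100 for the full control effect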
In short: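 48 h treatment, SW-13 in ITS/DMEM serum-free; doses up to 46 uM; readout CellTiter-Glo luminescence; curve fit four-parameter logistic.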

[5] = Cellular viability qHTS for adrenocortical cancer (ACC) cell line NCI-H295R (AID 1963990);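 note: 0% = DMSO only wells and -100% = full killing with cytotoxic reference compound; nearly all actives have a fitted effect of over 60% in size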
In short: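 Compound titrations (up to 46 uM final) are applied to NCI-H295R cultures for 48 h at 37C. Viable cell number is estimated by CellTiter-Glo signal, normalised to DMSO and doxorubicin controls.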

Cytochrome P450 3A7 (Homo sapiens), sequence (P24462 whole entry, looked up): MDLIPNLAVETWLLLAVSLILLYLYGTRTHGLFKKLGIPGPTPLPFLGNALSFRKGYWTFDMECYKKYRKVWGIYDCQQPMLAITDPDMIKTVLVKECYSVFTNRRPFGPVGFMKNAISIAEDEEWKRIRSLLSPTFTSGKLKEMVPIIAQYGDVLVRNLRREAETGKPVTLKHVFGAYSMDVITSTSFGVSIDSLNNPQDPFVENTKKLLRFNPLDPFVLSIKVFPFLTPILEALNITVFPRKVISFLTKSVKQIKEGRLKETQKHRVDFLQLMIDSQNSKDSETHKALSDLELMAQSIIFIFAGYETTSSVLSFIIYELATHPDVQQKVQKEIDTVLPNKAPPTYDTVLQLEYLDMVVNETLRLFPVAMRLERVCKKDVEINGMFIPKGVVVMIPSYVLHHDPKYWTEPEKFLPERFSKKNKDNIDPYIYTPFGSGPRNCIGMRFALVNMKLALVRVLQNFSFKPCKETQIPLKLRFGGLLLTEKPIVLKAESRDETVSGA

COC(=O)c1cc(S(N)(=O)=O)ccc1OC
inactive: Potency [1] | Potency [2] | Potency [3] | activity (max response) [4] 6.75%

O=C(O)Cc1sc(-c2ccccc2)nc1-c1ccc(Cl)cc1
inactive: Potency [1] | Potency [2] | Potency [3] | activity (max response) [4] 0.388%

O=C(O)c1ccc(S(=O)(=O)N(Cl)Cl)cc1
inactive: Potency [1] | Potency [2] | Potency [3] | activity (max response) [4] 9.06% | Potency [5]

O=c1[nH]c([C@@H]2CCCN2)nc2c1oc1ccc(Cl)cc12
active: Potency [2] 8.2 µM and 16.6 µM | Potency [3] 16.4 µM
inactive: Potency [1] | activity (max response) [4] -13.8%

CO[C@]1(NC(=O)CSC(F)F)C(=O)N2C(C(=O)O)=C(CSc3nnnn3CCO)CO[C@H]21
inactive: Potency [1] | Potency [2] | activity (max response) [4] -9.56% | Potency [5]
active: Potency [3] 5.8 µM

[Cl][In]([Cl])[Cl]
inactive: Potency [1] | Potency [2] | Potency [3]
active: Potency [4] 35.5 µM

CCCCCCCCCCOc1cc2c(=O)c(C(=O)OCC)c[nH]c2cc1OCC
inactive: activity change, negative = inhibition [1] 9.06% [at 4.83 µM] | viability (% of control) [2] 102% [at 4.97 µM] | viability, % of control [3] 107% [at 4.97 µM] | activity (max response) [4] 0.0943% | activity change, negative = viability loss [5] -5.4% [at 3.81 µM]

Cc1cccc(OCC(O)CNC(C)(C)C)c1C (centres undefined)
inactive: Potency [1] | Potency [2] | Potency [3] | activity (max response) [4] -1.22%

O=S(=O)(O)NC1CCCCC1
inactive: Potency [1] | Potency [2] | Potency [3] | activity (max response) [4] 6.85% | Potency [5]

O=c1[nH]c(=O)n([C@H]2C[C@H](O)[C@@H](CO)O2)cc1F
active: Potency [2] 29.9 nM and 83.3 nM | Potency [3] 0.105 µM | Potency [4] 3.66 µM and 3.55 µM
inactive: Potency [1]

O=C(O)c1ccccc1-c1ccc(C(F)(F)F)cc1
inactive: Potency [1] | Potency [2] | Potency [3] | activity (max response) [4] 8.51% | Potency [5]

CC(=O)OCC(COC(C)=O)OC(C)=O
inactive: Potency [1] | Potency [2] | Potency [3] | activity (max response) [4] 3.85% | Potency [5]

NC(=Nc1ccccc1)Nc1ccccc1
active: Potency [3] 34.4 µM
38.6 µM (active) and inactive: Potency [2]
inactive: Potency [1] | activity (max response) [4] -1.07% | Potency [5]

Cc1coc2ccccc2c1=O
inactive: Potency [1] | Potency [2] | Potency [3] | activity (max response) [4] 19.3% | Potency [5]

CNC(=O)CN(CCN(CCN(CC(=O)[O-])CC(=O)NC)CC(=O)[O-])CC(=O)[O-].O.[Gd+3]
inactive: Potency [1] | Potency [2] | Potency [3] | activity (max response) [4] -4.04% | Potency [5]

CCCCNc1ncc(-c2ccc(CN3CCOCC3)cn2)c(NC2CCC(O)CC2)n1 (centres undefined)
active: Potency [2] 31.7 nM and 57.4 nM | Potency [3] 0.091 µM
inactive: Potency [1] | activity (max response) [4] -11.9% | Potency [5]

CC(C)CCCC(C)NCCC(C)C (centres undefined)
inactive: Potency [1] | Potency [2] | Potency [3] | activity (max response) [4] -7.26% | Potency [5]

COc1cc(S(N)(=O)=O)cc(C(=O)O)c1OC
inactive: Potency [1] | Potency [2] | Potency [3] | activity (max response) [4] 10.1% | Potency [5]

CC(C)(C)NCC(O)COc1cccc2c1C[C@H](O)[C@H](O)C2 (some centres undefined)
inactive: Potency [1] | Potency [2] | Potency [3] | activity (max response) [4] 9.63% | Potency [5]

C[N+](C)(C)CCOC(=O)CCC(=O)OCC[N+](C)(C)C
inactive: Potency [1] | Potency [2] | Potency [3] | activity (max response) [4] 11.2% | Potency [5]

O=C(COCC(=O)N1CCN(C(c2ccccc2)c2ccccc2)CC1)Nc1ccc(Cl)cc1C(=O)O
inactive: Potency [1] | Potency [2] | Potency [3] | activity (max response) [4] -10.1% | Potency [5]

C/C(=N\O)c1ccc(OCC(=O)N2CCCCC2)cc1
inactive: Potency [1] | Potency [2] | Potency [3] | activity (max response) [4] -4.8% | Potency [5]

CN1CC(=O)NC1=N
inactive: Potency [1] | Potency [2] | Potency [3] | activity (max response) [4] 5.44% | Potency [5]

CC(=O)c1ccc(S(=O)(=O)NC(=O)NC2CCCCC2)cc1
inactive: Potency [1] | Potency [2] | Potency [3] | activity (max response) [4] 9.54% | Potency [5]

O=C(c1ccccc1)C(O)c1ccccc1 (centres undefined)
inactive: Potency [1] | Potency [2] | Potency [3] | activity (max response) [4] 11.7% | Potency [5]

Cc1cccc(C)c1NC(=O)CN1CCCCCC1
inactive: Potency [1] | Potency [2] | Potency [3] | activity (max response) [4] 6.22% | Potency [5]

CC[C@@]1(c2ccccc2)NC(=O)N(C)C1=O
inactive: Potency [1] | Potency [2] | Potency [3] | activity (max response) [4] 8.31% | Potency [5]
